# Compounds with a hit are over-represented: about 2.4% of the library has one in this group of screens.
# ANO1 activ: activates or potentiates the mouse TMEM16A chloride channel. HEK293 TMEM16A/YFP-H148Q/I152L, iodide quench fluorescence; active compounds read low. B-score at 10 µM. 0.3% of 340,000 active. Q8BHY3. AID 623877;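 active = fluorescence-ratio B-score plate-corrected deviation score at least 3 library SD below zero, with starting fluorescence score within 5 deviations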;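 also: channel opened by trigger with iodide after compound preincubation; score built on the fluorescence ratio of max minus min over baseline; more negative score means more quench and so TMEM16A activation or potentiation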
# Target sequence (Q8BHY3 whole entry, looked up): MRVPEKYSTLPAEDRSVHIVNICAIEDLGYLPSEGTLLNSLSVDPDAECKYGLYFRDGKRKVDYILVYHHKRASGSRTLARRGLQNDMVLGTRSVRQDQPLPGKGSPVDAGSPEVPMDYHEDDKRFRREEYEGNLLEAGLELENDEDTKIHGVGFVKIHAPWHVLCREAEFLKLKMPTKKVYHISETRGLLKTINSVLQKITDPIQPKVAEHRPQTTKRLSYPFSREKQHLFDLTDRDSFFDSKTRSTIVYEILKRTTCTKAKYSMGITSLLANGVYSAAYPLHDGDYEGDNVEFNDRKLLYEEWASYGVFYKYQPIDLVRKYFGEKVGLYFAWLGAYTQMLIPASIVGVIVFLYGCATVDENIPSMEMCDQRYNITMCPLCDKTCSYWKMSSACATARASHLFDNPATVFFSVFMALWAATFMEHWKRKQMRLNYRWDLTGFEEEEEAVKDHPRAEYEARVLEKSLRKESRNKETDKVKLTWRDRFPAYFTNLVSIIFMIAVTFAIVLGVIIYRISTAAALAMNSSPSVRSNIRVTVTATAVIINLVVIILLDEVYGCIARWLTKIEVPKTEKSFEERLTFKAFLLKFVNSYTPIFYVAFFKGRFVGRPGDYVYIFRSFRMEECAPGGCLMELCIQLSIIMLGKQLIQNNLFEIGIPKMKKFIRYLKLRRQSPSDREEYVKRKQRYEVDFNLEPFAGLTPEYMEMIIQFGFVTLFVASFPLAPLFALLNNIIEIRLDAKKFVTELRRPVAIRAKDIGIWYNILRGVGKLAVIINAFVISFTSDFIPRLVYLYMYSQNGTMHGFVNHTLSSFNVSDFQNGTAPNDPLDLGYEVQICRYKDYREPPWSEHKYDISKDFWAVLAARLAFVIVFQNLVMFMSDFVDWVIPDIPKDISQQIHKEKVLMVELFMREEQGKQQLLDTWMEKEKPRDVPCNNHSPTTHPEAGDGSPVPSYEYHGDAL
# TMEM16A inh: inhibitors of mouse TMEM16A calcium-activated chloride channel. AID 588511. normalized B-score (activity score, 25-100; higher = stronger inhibition) at 10 µM. HEK293 TMEM16A/YFP iodide influx fluorescence, ionomycin. 1.2% of 310,000 active;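 active = ratio plate-corrected score three or more library SD toward inhibition, starting fluorescence score within five deviations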;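 also: score derived from kinetic fluorescence span divided by baseline fluorescence per well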
# CHT allo act: allosterically activates the human high affinity choline transporter; Q9GZV3; CHT-expressing cells, membrane potential dye, choline EC20; active compounds read high; LV-AA mutant CHT in HEK293 cells; B-score at 10 µM; 0.49% of 310,000 active;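 active = initial fluorescence not abnormally high and integrated response B-score, plate-corrected, over 3 SD above library mean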
# CHT inh: inhibitors of human choline transporter CHT. Q9GZV3. CHT-expressing cells, membrane potential dye, choline response; active compounds read low. B-score at 10 µM. 0.86% of 310,000 active. AID 488975;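 active = B-score over 3 SD under the library average, and starting fluorescence ratio not unusually high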;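 also: choline stimulus applied at its EC90 after an EC20 pre-addition; B-score computed on integrated fluorescence ratio after choline addition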
# * hit, by the source's call; i = inactive; nt = no result given; ! = a repeat was not active.
SMILES,ANO1 activ,TMEM16A inh,CHT allo act,CHT inh
CCOC(=O)[C@H]1[C@H]2COc3ccc(Cl)cc3[C@@H]2N2C(=O)c3ccc(F)cc3NC(=O)[C@@]12C,-13*,i,i,i
CCCNC(=O)[C@H](C)NC(=O)c1ccc(Br)cc1,i,i,i,i
Cc1cc(Br)ccc1NC(=S)Nc1cccc([N+](=O)[O-])c1,i,100*,i,i
CN(CC(=O)Nc1cccc(F)c1)C(=O)CSc1nc2ccccc2s1,i,i,i,i
Cc1cccc(C)c1N(CC(=O)N1CCOCC1)S(C)(=O)=O,i,i,i,i
Cc1ccc(C(=O)CSc2ncn[nH]2)cc1,i,i,i,i
Cc1ccc(S(=O)(=O)CCC(=O)c2ccc(O)cc2O)cc1,i,i,i,-5.2*
CCCSc1nc(N)c2c3c(sc2n1)CN(C)CC3,i,i,7.2*,i
Cc1ccc(NC2C(=O)NC(=O)NC2=O)cc1,i,nt,nt,nt
CSCCC(NS(=O)(=O)c1ccccc1F)C(=O)NC(C)c1ccccc1 (stereo not given),i,i,i,i
CC(C)COP(=O)(OCC(C)C)C(Nc1ccccc1)c1ccc2c(c1)OCO2 (stereo not given),i,i,i,i
COC(=O)c1ccc(OC)c(Cn2c(=O)n(C)c(=O)c3sccc32)c1,i,i,i,i
COc1ccc(CCNC/C=C/c2ccccc2)cc1,i,i,i,i
CNC(CC(=O)c1ccc([N+](=O)[O-])cc1)C(Cl)(Cl)Cl (stereo not given),i,25*,i,i
Cc1coc2c1c(C)cc1oc(=O)c(CC(=O)N[C@@H](CC(C)C)C(=O)O)c(C)c12,i,i,i,i
CCN(Cc1cnn(C)c1)C(=O)c1cc(COc2ccc3c(c2)CCCC3)on1,i,i,i,i
O=C1Nc2ccccc2C(=O)N2[C@H](c3cccc(Br)c3)[C@@H]3C(=O)N(Cc4ccccc4)C(=O)[C@@H]3[C@H]12,-7.1*,i,i,i
CN(C)S(=O)(=O)c1cccc(-c2nnc(SCc3ccc4c(c3)OCCO4)o2)c1,-17*,i,i,i
CCOC(=O)C1CCN(S(=O)(=O)c2c(Cl)ccc3nonc23)CC1,i,i,i,-5.4*
CN(C)Cc1c(O)ccc2occ(C(=O)c3ccccc3)c12,i,25*,i,i
CCN=C(NCC)SC1CC(=O)N(c2cccc(OCC)c2)C1=O (stereo not given),-9.4*,i,i,i
CC1CCN(S(=O)(=O)c2cccc(S(=O)(=O)N3CCCC3)c2)CC1,i,i,i,i
CN1C(=O)/C(=C/c2ccccc2F)Sc2ccc(C(=O)N3CCCC3)cc21,i,25*,i,i
Cn1c(C(=O)O)c(CC(=O)Nc2ccccc2F)c2ccccc21,i,i,i,i
Cc1nc2nc(N)nn2c(C)c1C/C=C/c1ccccc1,-37*,i,i,i
SMILES,ANO1 activ,TMEM16A inh,CHT allo act,CHT inh
CN(C(=O)c1ccc(NC(=O)Cc2cccc(NC(=O)C3CCN(C(=O)c4ccccc4)CC3)c2)cc1)C1CCCC1,i,nt,nt,nt
O=C(Nc1ccccc1N1CCN(C(=O)c2ccc(Cl)cc2)CC1)c1cccc([N+](=O)[O-])c1,i,i,i,i
COc1ccc(CN(C(=O)CNC(=O)c2ccco2)C(C(=O)NCC2CCCO2)c2ccccc2)cc1 (stereo not given),i,i,i,i
O=C(Nc1nc2ccccc2[nH]1)C1CC1,-5.8*,i,i,i
CCNC(=S)N(CCO)Cc1cc2cc3c(cc2[nH]c1=O)OCO3,i,i,i,i
C=CC(n1cncn1)C(O)(c1ccccc1)c1ccccc1 (stereo not given),i,i,i,i
COC(=O)C1CCN(Cc2ccc(OCCCN3CCN(c4ccc([N+](=O)[O-])cc4)CC3)cc2)CC1,i,25*,i,i
C=CC[n+]1c(/C=C/c2ccc(OC(C)=O)c(OC)c2)ccc2ccccc21,i,i,7.4*,i
CNC[C@H](CC1CCCCC1)NC[C@H](Cc1ccccc1)NCCC12CC3CC(CC(C3)C1)C2,i,100*,i,i
C#CCOCCOCCOCCNc1nc(N2CCN(C(=O)CCCCCCCCCCNC(=O)[C@H]([C@@H](C)CC)n3cc(CCCCN=C(N)N)nn3)CC2)nc(N2CCN(C(=O)CCCCCCCCCCNC(=O)[C@H](CCCCN)n3cc(C)nn3)CC2)n1,nt,i,6.3*,i
CCOc1ccccc1NC(=O)C(NCC1CCCCC1)c1ccccc1 (stereo not given),i,25*,i,i
C=CCn1c(SCC(=O)NC(=O)Cc2ccccc2)nnc1-c1ccccc1F,i,nt,nt,nt
COC(=O)c1ccc(Cn2ccc(=O)[nH]c2=O)cc1,i,nt,nt,nt
CCOc1ccccc1NC(=O)c1nc(S(=O)(=O)Cc2ccccc2)ncc1Cl,i,i,i,i
O=C(Nc1ccc(Br)c(C(F)(F)F)c1)c1ccc(C(F)(F)F)cc1,-13*,i,i,i
COc1cccc(CNn2cnnc2)c1OCc1ccc(F)cc1,i,100*,i,i
CCOC(=O)Nc1ccc2c(c1)N(C(=O)CN1CCN(C)CC1)c1ccccc1CC2,i,i,i,i
CCCN(CCC)c1cc(Cl)nc(N)n1,i,i,i,i
CCCCOC(=O)Nc1ccccc1C(=O)OC,-13*,i,i,i
CCOC(=O)C1CCCN(C(=O)N2CCOCC2)C1 (stereo not given),i,25*,i,i
O=C(Nc1cccc(C(F)(F)F)c1)N(Cc1ccc(Cl)cc1)CC(O)C(F)(F)F (stereo not given),i,100*,i,i
CCc1ccc(/C=C2\SC(=S)N(CCCC(=O)Nc3ccccc3C(=O)O)C2=O)cc1,i,100*,i,i
NNC(=O)c1cccn(Cc2ccc(Cl)cc2Cl)c1=O,-7.2*,i,i,i
Cc1ccc(N2C(=O)CC(C)(C)CC2=O)cc1Cl,i,i,i,i
O=C(Cn1[nH]c(=O)c2ccccc2c1=O)OCC(=O)N1CCCc2ccccc21,i,i,i,i
SMILES,ANO1 activ,TMEM16A inh,CHT allo act,CHT inh
COc1ccc(/C=C/C(=O)NCCCN2CCCC2)cc1,i,i,i,i
O=C(O)COc1ccccc1-c1nc(-c2ccccc2)c(-c2ccccc2)[nH]1,i,i,i,i
COC(=O)CCC(=O)NC(=S)Nc1cc(Cl)ccc1Cl,i,i,i,i
COc1cc(/C=C2\S/C(=N/S(=O)(=O)c3ccc(C)cc3)NC2=O)c([N+](=O)[O-])cc1OC,i,i,i,-7.4*
COCCNC(=O)c1ccc2c(=O)n(Cc3ccco3)c(SCC(=O)Nc3ccc(OC)cc3OC)nc2c1,i,i,i,i
CCOc1ccc(NC(=O)CCC(=O)NNC(=O)COc2ccc(C)cc2Br)cc1,i,i,i,i
NC(=O)c1ccsc1NC(=O)CS(=O)(=O)c1ccccc1,i,i,i,i
N#CC(C(=O)NCCc1ccccc1)c1nc2ccccc2nc1N1CCCCC1 (stereo not given),i,100*,i,i
